According to PubChem BioAssay (EPA / NIEHS):
Active and inactive are the calls of the source. How the source made its calls: active means hit-call score of the fitted dose curve at least 0.9, where 1 is the maximum; inactive means score below 0.9.

What was measured:
Settings in all cases: mRNA level, 48 h; actives raise or lower the signal
[1] = read-out: 3-Hydroxy-3-Methylglutaryl-CoA Synthase 2 (HMGCS2), HMGCS2 (gene 3158); test: LTEA_HepaRG_HMGCS2: Life Technologies and Expression Analysis (LTEA) Assay for 3-Hydroxy-3-Methylglutaryl-CoA Synthase 2 (HMGCS2) using HepaRG (AID 2283504)
Procedure, shortened: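 Differentiated human HepaRG cells were exposed in duplicate for 48 h in serum-free induction medium to eight concentrations (top 100 uM, half-log steps, 0.5% DMSO). HMGCS2 mRNA was quantified by TaqMan qRT-PCR, normalised to ACTB, GAPDH and POLR2A, then fitted bidirectionally against DMSO.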

HGF (gene 3082) = test: LTEA_HepaRG_HGF: Life Technologies and Expression Analysis (LTEA) Assay for Hepatocyte Growth Facto (HGF) using HepaRG (AID 2283505)
Procedure, shortened: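 Differentiated human HepaRG cells in serum-free induction medium were exposed in duplicate for 48 h to eight concentrations (top 100 uM, half-log steps, 0.5% DMSO). HGF mRNA was quantified by qRT-PCR, normalized to ACTB, GAPDH and POLR2A.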

[2] = read-out: Insulin Like Growth Factor 1 (IGF1), IGF1 (gene 3479); test: LTEA_HepaRG_IGF1: Life Technologies and Expression Analysis (LTEA) Assay for Insulin Like Growth Factor 1 (IGF1) using HepaRG (AID 2283506)
Procedure, shortened: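 Endpoint: IGF1 mRNA change by qRT-PCR, housekeeping-normalized, fitted bidirectionally relative to 0.5% DMSO vehicle. Human HepaRG cells were treated 48 h in serum-free induction medium, eight half-log concentrations topping at 100 uM.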

[3] = read-out: Intercellular Adhesion Molecule 1 (ICAM1), ICAM1 (gene 3383); test: LTEA_HepaRG_ICAM1: Life Technologies and Expression Analysis (LTEA) Assay for Intercellular Adhesion Molecule 1 (ICAM1) using HepaRG (AID 2283507)
Procedure, shortened: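 Differentiated HepaRG cells in serum-free induction medium were exposed in duplicate for 48 h to eight half-log concentrations up to 100 uM in 0.5% DMSO. Transcript levels were measured by qRT-PCR normalized to ACTB, GAPDH and POLR2A; bidirectional fits relative to DMSO.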

[4] = read-out: Insulin-like growth factor-binding protein 1 (IGFBP1), IGFBP1 (gene 3484); test: LTEA_HepaRG_IGFBP1: Life Technologies and Expression Analysis (LTEA) Assay for Insulin-like growth factor-binding protein 1 (IGFBP1) using HepaRG (AID 2283508)
Procedure, shortened: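 Differentiated human HepaRG cells in serum-free induction medium were exposed in duplicate for 48 h to eight concentrations, top 100 uM with half-log dilutions, in 0.5% DMSO. Transcript levels came from qRT-PCR normalised to ACTB, GAPDH and POLR2A, fitted bidirectionally against DMSO.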

[5] = read-out: Interleukin 6 (IL6), IL6 (gene 3569); test: LTEA_HepaRG_IL6: Life Technologies and Expression Analysis (LTEA) Assay for Interleukin 6 (IL6) using HepaRG (AID 2283509)
Procedure, shortened: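 Changes in IL6 mRNA, up or down relative to 0.5% DMSO controls, were derived from concentration-response curves in human HepaRG cells treated for 48 h at up to 100 uM, with ACTB, GAPDH and POLR2A as normalizers.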

[6] = read-out: Interleukin 6 Receptor (IL6R), IL6R (gene 3570); test: LTEA_HepaRG_IL6R: Life Technologies and Expression Analysis (LTEA) Assay for Interleukin 6 Receptor (IL6R) using HepaRG (AID 2283510)
Procedure, shortened: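 In this HepaRG screen, test chemicals act on cells for 48 h at up to 100 uM (eight half-log points, duplicate wells). IL6R expression is quantified by qRT-PCR after normalization to ACTB, GAPDH and POLR2A, with DMSO as baseline.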

[7] = read-out: Potassium channel subfamily K member 1 (KCNK1), KCNK1 (gene 3775); test: LTEA_HepaRG_KCNK1: Life Technologies and Expression Analysis (LTEA) Assay for Potassium channel subfamily K member 1 (KCNK1) using HepaRG (AID 2283511)
Procedure, shortened: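 Human HepaRG cultures receive test chemicals for 48 h in 0.5% DMSO, top concentration 100 uM with half-log dilutions. Induction or suppression of KCNK1 mRNA relative to DMSO is derived by bidirectional fitting of qRT-PCR data.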

[8] = read-out: Keratin 19 (KRT19), KRT19 (gene 3880); test: LTEA_HepaRG_KRT19: Life Technologies and Expression Analysis (LTEA) Assay for Keratin 19 (KRT19) using HepaRG (AID 2283512)
Procedure, shortened: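 Differentiated human HepaRG cells, plated 48 h, were exposed in duplicate for 48 h in serum-free induction medium to eight half-log concentrations up to 100 uM in 0.5% DMSO. KRT19 mRNA was quantified by qRT-PCR, normalized to ACTB, GAPDH and POLR2A, and fitted bidirectionally versus DMSO.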

[9] = read-out: JUN Transcription Factor, JUN (gene 3725); test: LTEA_HepaRG_JUN: Life Technologies and Expression Analysis (LTEA) Assay for JUN Transcription Factor using HepaRG (AID 2283513)
Procedure, shortened: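 Gene-expression endpoint: JUN mRNA (qRT-PCR, normalized to three reference genes) in HepaRG cultures treated 48 h with chemicals, duplicate wells, 100 uM maximum with half-log dilutions; bidirectional fitting relative to 0.5% DMSO.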

[10] = read-out: Lipase C (LIPC), LIPC (gene 3990); test: LTEA_HepaRG_LIPC: Life Technologies and Expression Analysis (LTEA) Assay for Lipase C (LIPC) using HepaRG (AID 2283514)
Procedure, shortened: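 In this multiplexed gene-expression screen, human HepaRG cultures received test chemicals for 48 h across eight concentrations with 100 uM highest, in duplicate. Values reflect LIPC mRNA induction or suppression versus DMSO vehicle, from normalized qRT-PCR.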

[11] = read-out: Lipoprotein lipase (LPL), LPL (gene 4023); test: LTEA_HepaRG_LPL: Life Technologies and Expression Analysis (LTEA) Assay for Lipoprotein lipase (LPL) using HepaRG (AID 2283515)
Procedure, shortened: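 Concentration-response testing used half-log steps from 100 uM in 0.5% DMSO on human HepaRG cells, 48 h, duplicate wells. Phenobarbital 1 mM served as induction control; LPL mRNA was normalized to ACTB, GAPDH, POLR2A.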

[12] = read-out: MicroRNA 122 (MIR122), gene 406906; test: LTEA_HepaRG_MIR122: Life Technologies and Expression Analysis (LTEA) Assay for MicroRNA 122 (MIR122) using HepaRG (AID 2283516); further: the transcript read is the microRNA miR-122
Procedure, shortened: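 Changes in transcript abundance, up or down relative to 0.5% DMSO vehicle, were scored after 48 h chemical treatment of HepaRG cells (maximum 100 uM). Quantification used TaqMan qRT-PCR normalized to housekeeping genes.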

[13] = read-out: matrix metalloproteinase-10 (MMP10), MMP10 (gene 4319); test: LTEA_HepaRG_MMP10: Life Technologies and Expression Analysis (LTEA) Assay for matrix metalloproteinase-10 (MMP10) using HepaRG (AID 2283517)
Procedure, shortened: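 In differentiated HepaRG cultures kept in 0.5% DMSO, test chemicals act for 48 h over an eight-point range with a top dose of 100 uM. Expression is then quantified by TaqMan RT-PCR against ACTB, GAPDH and POLR2A.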

MYC, MYC (gene 4609) = test: LTEA_HepaRG_MYC: Life Technologies and Expression Analysis (LTEA) Assay for MYC using HepaRG (AID 2283518)
Procedure, shortened: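 Differentiated human HepaRG cells, plated 48 h then switched to serum-free induction medium, were exposed in duplicate for 48 h to 8-point half-log series up to 100 uM in 0.5% DMSO. MYC mRNA measured by qRT-PCR, normalized to ACTB/GAPDH/POLR2A.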

[14] = read-out: matrix metalloproteinase-3 (MMP3), MMP3 (gene 4314); test: LTEA_HepaRG_MMP3: Life Technologies and Expression Analysis (LTEA) Assay for matrix metalloproteinase-3 (MMP3) using HepaRG (AID 2283519)
Procedure, shortened: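 Human liver HepaRG cultures received chemicals (top concentration 100 uM, 0.5% DMSO) for 48 h in duplicate. MMP3 mRNA induction or loss was then assessed via TaqMan qRT-PCR with housekeeping-gene normalisation.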

[15] = read-out: Paternally Expressed 10 (PEG10), PEG10 (gene 23089); test: LTEA_HepaRG_PEG10: Life Technologies and Expression Analysis (LTEA) Assay for Paternally Expressed 10 (PEG10) using HepaRG (AID 2283520)
Procedure, shortened: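 After 48 h exposure of differentiated HepaRG cells (0.5% DMSO vehicle, eight concentrations up to 100 uM, duplicates), PEG10 mRNA was measured by TaqMan qRT-PCR. Values were normalised to endogenous control genes and analysed bidirectionally against vehicle.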

[16] = read-out: Nuclear factor NF-kappa-B p105 subunit (Homo sapiens) (UniProt P19838); test: LTEA_HepaRG_NFKB1: Life Technologies and Expression Analysis (LTEA) Assay for Nuclear Factor Kappa B Subunit 1 (NFKB1) using HepaRG (AID 2283521);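 further: TaqMan qRT-PCR transcript normalised to ACTB GAPDH and POLR2A housekeeping genes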
Procedure, shortened: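 Differentiated human HepaRG cells were exposed for 48 h in serum-free induction medium to eight concentrations (top 100 uM, half-log steps, 0.5% DMSO), in duplicate. NFKB1 mRNA was measured by TaqMan qRT-PCR, normalized to ACTB/GAPDH/POLR2A, and fitted bidirectionally against DMSO.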

[17] = read-out: Protein phosphatase 2A (PPP2R4), PTPA (gene 5524); test: LTEA_HepaRG_PPP2R4: Life Technologies and Expression Analysis (LTEA) Assay for Protein phosphatase 2A (PPP2R4) using HepaRG (AID 2283522)
Procedure, shortened: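 Using HepaRG cultures maintained in 0.5% DMSO, chemicals are tested 48 h at up to 100 uM in duplicate. Induction or suppression of PPP2R4 mRNA, measured by qRT-PCR, is fitted bidirectionally against the vehicle baseline.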

[18] = read-out: Phosphatase and tensin (PTEN), PTEN (gene 5728); test: LTEA_HepaRG_PTEN: Life Technologies and Expression Analysis (LTEA) Assay for Phosphatase and tensin (PTEN) using HepaRG (AID 2283523)
Procedure, shortened: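 Expression of PTEN is quantified in the human liver line HepaRG following two days of dosing (top concentration 100 uM, half-log dilutions, 0.5% DMSO). Values derive from bidirectional curve fitting relative to DMSO controls.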

Measured: outcome

Nuclear factor NF-kappa-B p105 subunit (Homo sapiens), sequence (P19838 whole entry, looked up): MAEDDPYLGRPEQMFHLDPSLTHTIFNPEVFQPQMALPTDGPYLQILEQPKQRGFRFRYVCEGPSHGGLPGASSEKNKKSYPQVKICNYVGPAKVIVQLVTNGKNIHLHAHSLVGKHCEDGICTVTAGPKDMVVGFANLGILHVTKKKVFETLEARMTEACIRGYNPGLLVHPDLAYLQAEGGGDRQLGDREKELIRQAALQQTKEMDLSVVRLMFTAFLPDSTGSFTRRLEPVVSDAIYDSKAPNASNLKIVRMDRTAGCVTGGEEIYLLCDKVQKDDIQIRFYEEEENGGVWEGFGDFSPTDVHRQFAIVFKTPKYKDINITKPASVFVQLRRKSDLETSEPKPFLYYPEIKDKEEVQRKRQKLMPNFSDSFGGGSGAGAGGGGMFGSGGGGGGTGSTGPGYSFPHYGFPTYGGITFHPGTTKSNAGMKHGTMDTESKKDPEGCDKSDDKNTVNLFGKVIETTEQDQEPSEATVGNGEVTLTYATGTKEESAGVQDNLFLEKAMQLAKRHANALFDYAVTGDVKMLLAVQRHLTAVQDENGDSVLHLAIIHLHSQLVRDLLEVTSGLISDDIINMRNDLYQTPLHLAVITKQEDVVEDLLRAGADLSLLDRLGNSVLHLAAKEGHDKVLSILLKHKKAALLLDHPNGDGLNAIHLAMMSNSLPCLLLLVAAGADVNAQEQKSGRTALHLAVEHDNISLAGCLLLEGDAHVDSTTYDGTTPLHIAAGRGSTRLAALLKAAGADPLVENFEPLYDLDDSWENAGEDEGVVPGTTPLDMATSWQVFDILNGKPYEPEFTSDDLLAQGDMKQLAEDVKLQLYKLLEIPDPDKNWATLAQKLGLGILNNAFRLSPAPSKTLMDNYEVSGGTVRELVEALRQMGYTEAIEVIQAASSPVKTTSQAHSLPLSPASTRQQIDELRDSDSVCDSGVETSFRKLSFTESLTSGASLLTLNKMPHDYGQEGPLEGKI

O=C(O)c1ccc([N+](=O)[O-])cc1
inactive: [1] | HGF (gene 3082) | [2] | [3] | [4] | [5] | [6] | [7] | [8] | [9] | [10] | [11] | [12] | [13] | MYC, MYC (gene 4609) | [14] | [15] | [16] | [17] | [18]
